The text below walks through data of PubChem BioAssay AID540308 (The Scripps Research Institute Molecular Screening Center, 2011).

Values joined by “and” are separate entries in the source; they are usually repeats but may differ in a detail not shown here. Equal entries are not always repeated. Screen size: about 360,000 compounds; about 3,500 (0.97%) were called active.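 The calls were made as follows: active = activation above a per-plate cutoff, the mean activation of sample wells on that plate plus 3 SD (cut at about 8% in these data); inactive = the rest.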 Many of the other results were omitted from the sample, so actives are more common in it than they were. Some structures have more than one record in an assay (separate samples or runs), and their calls can disagree.

The target of this test is Melanocortin receptor 4 (Homo sapiens) (UniProt P32245). Briefly: MC4R agonists recruiting beta-arrestin, primary screen, cell-based, luminescence, agonist arm of biased-ligand search (AID 540308). To be noted: U2OS MC4R beta-arrestin complementation, at 8.9 µM, stronger effect = higher value, percent of melanotan II response, DMSO zero.
Chain of Melanocortin receptor 4 (Homo sapiens) (P32245 whole entry, looked up): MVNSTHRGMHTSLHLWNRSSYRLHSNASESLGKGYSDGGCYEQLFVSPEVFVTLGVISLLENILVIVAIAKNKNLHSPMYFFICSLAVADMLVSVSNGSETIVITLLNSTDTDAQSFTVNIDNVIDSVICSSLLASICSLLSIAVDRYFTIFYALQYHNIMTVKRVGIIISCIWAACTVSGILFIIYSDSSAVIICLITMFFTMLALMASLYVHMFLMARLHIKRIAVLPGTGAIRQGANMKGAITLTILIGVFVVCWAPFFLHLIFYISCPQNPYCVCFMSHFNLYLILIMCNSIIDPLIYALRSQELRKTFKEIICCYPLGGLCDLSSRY
`COC(=O)c1ccc(OCC(=O)NC(C)(C)C)cc1`: the activation is -0.44% (inactive).
On to `CC=CCn1c(SCCCc2ccccc2)nc2c1c(=O)[nH]c(=O)n2C`, for which the activation is 1.64% (inactive).
For `O=C(COC(=O)CCCN1C(=O)c2cccc3cccc(c23)C1=O)NC1CCS(=O)(=O)C1` (configuration not stated) the value was 0.21% (inactive).
As for `Cc1ccc(/C=C(\C#N)C(=O)Nc2cccc3ncccc23)o1`, the figure is 0.31% (inactive); as for `NS(=O)(=O)c1ccc(NC(=S)Nc2ccc(Br)c(Cl)c2)cc1`, -1.38% (inactive); as for `COc1ccc2sc(-c3ccc(S(C)(=O)=O)cc3)c(C#Cc3cncn3C)c2c1`, 35.2% (active).
In the case of `CSc1ccc(CN2CCC2(C)C(=O)Nc2ccc(C)c(O)c2)cc1` (configuration not stated), the activation is -0.16% (inactive).
For `O=C(N/N=C\c1cccnc1)c1cc(-c2ccccc2)nc2c(Cl)cccc12` the value was -0.85% (inactive).
As for `Cn1c(=S)sc2ccc3ccccc3c21`, the figure is 18.2% (active).
For `COc1cccc(CNc2nc(NCc3cccs3)nc3ccsc23)c1` the value was -1.2% (inactive); for `NC(c1csc(NC(=O)Nc2cccc(C(F)(F)F)c2)n1)C1CCCCC1` (configuration not stated), 6.14% (inactive); for `COc1ccc(-c2ccc(C(=O)NCCN3CCOCC3)c3occc23)c(C)c1`, -2.32% (inactive).
Take `CCc1nc2ccc(C(=O)NC3CCN(Cc4ccccc4)CC3)cn2c1N(CC)CCOC`: the activation is 4.51% (inactive).
Turning to `NC(c1csc(NC(=O)Nc2ccccc2Oc2ccccc2)n1)c1ccccc1Cl` (configuration not stated), the activation was 5.13% (inactive).
As for `COCCNc1ncnc2c1ncn2[C@H]1CN(Cc2ccc(OC)cc2)C[C@@H](CO)O1`, the figure is 0% (inactive).
For `Cc1ccc(Nc2nnc(SCC(=O)c3cc4ccccc4o3)s2)cc1C` the value was 11% (active).
For `O=C(Nc1ccc2oc(-c3ccc4ccccc4c3)nc2c1)c1cccs1`, the activation was 14.3% (active).
For `COc1cccc(CNC(=O)c2nnn(CC(=O)Nc3cc(C)ccc3C)c2N)c1` the value was 3.53% (inactive); for `Cc1ccc(Cn2c(C)c(C(=O)NCc3ccccc3C(F)(F)F)sc2=O)cc1`, 0.28% (inactive).
As for `CCOc1cc(NC(=O)Nc2ccccc2)c(OCC)cc1NC(=O)CC`, the figure is 0.85% (inactive); as for `CCCC/C=C/c1cccc2nncn12`, 0.76% (inactive).
For the compound `C=CCn1c(SCC(=O)c2ccc(Br)cc2)nnc1C(C)NC(=O)Cc1ccc(OC)cc1` (configuration not stated), the activation was 9.94% (active).
`CCc1nc2c(OCc3ccc(F)c(F)c3)cccn2c1N(C)C(=O)c1ccco1`: the activation was 1.17% (inactive).
As for `OC[C@@H]1CN(Cc2ccc(F)cc2)C[C@H](n2cnc3c(NC4CCCC4)ncnc32)O1`, the figure is -2.29% (inactive); as for `CCOC(=O)C1(Cc2cccc(OC)c2)CCCN(C(=O)CCSC)C1` (configuration not stated), -1.03% (inactive).
For `CNc1cnc(-c2cc(OC)c(OC)c(OC)c2)cn1` the value was 0.24% (inactive); for `CCOC(=O)c1c(C)oc2cc(Sc3ccccc3)c(O)c(O)c12`, 2.95% (inactive); for `CNC(=S)N/N=C/c1ccc(OCc2ccccc2)c(Br)c1`, 8.56% (active).
Turning to `CC(C)(C)OC(=O)N1CCC(NC(=O)c2[nH]cnc2C(=O)N[C@@H](Cc2ccccc2)C(=O)OCc2ccccc2)CC1`, the activation was 17.8% (active).
For `O=C(CN1CCCC1)Nc1sc2c(c1C(=O)Nc1ccccc1)CCCC2`, the activation is -3.19% (inactive).
As for `CCc1nc2c(OCc3ccc(C(=O)OC)cc3)cccn2c1N(C)C(=O)C(C)C`, the figure is 1.62% (inactive).
For `CCS(=O)(=O)Nc1cccc(-c2cc(-c3ccccc3)c3cc(C)ccc3n2)c1` the value was 8.87% (active); for `COc1ccc(CNC(=O)c2ccc(Br)s2)cc1OC`, -3.45% (inactive); for `CN(C(=O)CCN1C(=O)/C(=C/c2ccccc2F)SC1=S)C1CCS(=O)(=O)C1` (configuration not stated), -1.67% (inactive).
As for `COc1ccc(-c2coc3c(C(=O)NC(C)C)cccc23)c(C)c1`, the figure is 0.44% (inactive); as for `COc1ccc(-c2noc(C(C)NS(=O)(=O)c3ccc(NC(C)=O)cc3)n2)cc1` (configuration not stated), -3.52% (inactive); as for `CC(=O)Nc1ccc(NC(=O)c2sc3nc4c(c(-c5ccc(C)cc5)c3c2N)CCC4)cc1`, 11.7% (active).
Take `O=C(COC(=O)c1ccccc1)Nc1ccccc1Sc1ccccc1`: the activation is -0.01% (inactive).
`CSc1nc2sc3c(c2c(=O)[nH]1)CCc1ccccc1-3`: the activation is 12.4% (active).
For `CC1(C(=O)Nc2ccc3c(c2)OCCO3)CCN1C(=O)Cc1cc(F)ccc1F` (configuration not stated) the value was -0.93% (inactive); for `CC(=O)Nc1cncc(-c2ccccc2CO)n1`, -1.61% (inactive).
Regarding `O=C(Nc1cccc(C(F)(F)F)c1)c1ccc(N2CCNCC2)c([N+](=O)[O-])c1`, the activation was -2.39% (inactive).
For `Cc1nc(-c2nnc(SCC(=O)Nc3cc(C(F)(F)F)cc(C(F)(F)F)c3)n2C)cs1` the value was 10.2% (active); for `O=C(NCc1ccc(F)cc1)c1cc(C2CCCCN2C(=O)C2CCCCC2)on1` (configuration not stated), -0.53% (inactive); for `COc1cc(NC(=O)c2cncc(-c3ccc(C#N)cc3)c2)cc(C(=O)Nc2cccc(C(F)(F)F)c2)c1`, 2.04% (inactive) and 10.5% (active).
For `COc1ccc(CC(=O)Nc2cc(S(=O)(=O)N3CCCCC3)ccc2N2CCN(C)CC2)cc1`, the activation is -2.51% (inactive).
With `COc1ccc(-c2cc(NC=O)c3ncc(-c4cccc(C(=O)N(C)C)c4)n3c2)c(OC)c1`, the activation is 5.89% (inactive).
For `CC12CCC(=O)C=C1CCC1C2C(O)CC2(C)C1CCC2(O)C(O)CO` (configuration not stated) the value was -0.23% (inactive); for `COc1ccc(C(C)=O)cc1COc1ccc(Cl)c(C)c1`, -1.85% (inactive).
For `CCCNC(=O)C1(C)CCCN(C(=O)c2cccc(OC(C)=O)c2C)C1` (configuration not stated) the value was -0.89% (inactive); for `COc1ccc(Nc2ncnc3sc(-c4ccccc4)cc23)c(OC)c1`, 10.6% (active).
For `O=C(CCc1ccccc1Cl)Nc1ccc(S(=O)(=O)Nc2nccs2)cc1`, the activation is -1.67% (inactive).
Regarding `OC[C@H]1O[C@@H](c2nc(-c3nc(-c4ccc(F)cc4)no3)cs2)[C@H](O)[C@@H](O)[C@H]1O`, the activation was -1.58% (inactive).
As for `COc1ccc(OC)c(NC(=O)C2(C)CCN2C(=O)Cc2ccccc2)c1` (configuration not stated), the figure is -0.64% (inactive); as for `CC(=O)c1cccc(-c2cnc3c(NC=O)cc(-c4ccccc4Oc4ccccc4)cn23)c1`, 3.06% (inactive); as for `O=C(NCc1ccco1)c1cccc(-c2ccc3nncn3c2)c1`, 1.37% (inactive).
Consider `COc1ccc(C(C)(O)c2nc(-c3ccc(C)c(C)c3)cs2)cc1` (configuration not stated), for which the activation is 0.79% (inactive).
For the compound `Cc1ccc(NC(=O)Nc2cc(-c3ccccc3)nn2C)cc1Cl`, the activation was -0.42% (inactive).
For `CC1(C(=O)Nc2cccc3c2CCCC3)CCN1C(=O)C1(c2ccccc2)CC1` (configuration not stated) the value was 1.08% (inactive).
For `Oc1c(Cl)cc(Cl)c(Cl)c1Cc1c(O)c(Cl)cc(Cl)c1Cl` the value was 9.22% (active).
As for `COc1cccc(CNC(=O)c2cccnc2Sc2ccc(Cl)cc2)c1`, the figure is 0.85% (inactive); as for `Cc1ccc2nc(-c3ccncc3)cc(C(=O)Nc3ccncc3)c2c1`, 10.5% (active).
Consider `O=C(NCCO)c1cccc(-c2cccc3nccn23)c1`, for which the activation is -1.27% (inactive).
As for `Cc1ccc(C(=O)Nc2sc(Cc3ccc4c(c3)OCO4)c(C)c2C(N)=O)cc1`, the activation was 0.85% (inactive).
Turning to `Cc1ccc(NC(=O)NC(=O)N(C2CCCCC2)S(=O)(=O)c2ccccc2)cc1`, the activation was 9.21% (active).
For `COc1ccc2oc(=N)c(C(=O)Nc3ccc(Br)cc3)cc2c1` the value was 1.15% (inactive); for `O=C(Nc1ccc(Cl)cn1)c1ccc2c(c1)OCCO2`, 0.85% (inactive); for `COc1cc(NC(=O)c2ccc(-c3csc(C)n3)cc2)c(OC)cc1Cl`, 9.13% (active).
Take `COC(=O)c1ccc(CN2C(=O)C(Cc3ccccc3)ON=C2c2ncccc2C)o1` (configuration not stated): the activation was 0.08% (inactive).
For the compound `OC(c1ccccc1)c1nc(/C=C/c2ccc(C(F)(F)F)cc2)cs1` (configuration not stated), the activation was 1.43% (inactive).
`COc1ccc(NC(=O)CN(C)C(=O)c2ccc(COc3ccccc3)o2)cc1`: the activation was -0.54% (inactive).
On to `CCOC(=O)CNC(=O)/C=C/c1c(Cl)cccc1Cl`, for which the activation is -0.83% (inactive).
As for `COC(=O)C(C)Oc1ccc2c(c1)O/C(=C\c1cccc(Br)c1)C2=O` (configuration not stated), the figure is 0.36% (inactive); as for `COC(=O)c1c(C)[nH]c(C(=O)NCCc2ccc(S(N)(=O)=O)cc2)c1C`, 0.27% (inactive); as for `COc1ccc(Cc2nnc(NC(=O)c3cc(OC)c(OC)c(OC)c3)s2)cc1OC`, 0.62% (inactive).
As for `CSc1ccc(/C=N\NC(=O)COc2ccc(Cl)cc2Br)cc1`, the figure is 36.4% (active); as for `O=C(Nc1ncc2c(n1)CC(c1ccco1)CC2=O)c1ccc(Cl)cc1` (configuration not stated), -1.23% (inactive).
Turning to `Nc1nnn(CC(=O)N/N=C/c2ccccc2)n1`, the activation was -0.81% (inactive).
Take `CCN(CC(=O)Nc1ccccc1C(=O)NC1CC1)Cc1cccs1`: the activation was -0.58% (inactive).
On to `CCOC(=O)N1CCN(c2c(NCCN3CCN(c4ccccc4F)CC3)c(=O)c2=O)CC1`, for which the activation is -0.12% (inactive).
For the compound `CCOC(=O)C1CCCN(C(=O)c2cccc3ccccc23)CC1` (configuration not stated), the activation is -0.59% (inactive).
Consider `COc1cccc(-c2cnc(C(O)c3ccccc3OC)[nH]2)c1` (configuration not stated), for which the activation was -2.21% (inactive).
For `Cn1cc(S(=O)(=O)NC(c2ccccc2)c2ccccc2)c(=O)n(C)c1=O` the value was -0.18% (inactive); for `Cc1ccc(C(O)c2ncc(-c3ccccc3F)[nH]2)cc1F` (configuration not stated), -0.39% (inactive); for `CCN(c1ccccc1)S(=O)(=O)c1ccc(C(=O)Nc2nccs2)cc1`, 8.9% (active).
As for `Cc1cc(Cl)ccc1-c1nc(NCCN(C)C)nc2ccsc12`, the figure is -0.54% (inactive); as for `N/C(=N\OC(=O)c1ccc2c(c1)OCO2)c1ccc(Br)cc1`, 0.57% (inactive).
